Screening data from PubChem.
Sampled rows, rich in hits. Any-hit rate of the full collection: about 4.7%.
UBC9 SUMO inh – inhibitors of human SUMOylation (UBC9); P63279; HTRF SUMOylation assay, SAE1/SAE2 + UBC9, in vitro; inhibition, % at 35 µM; 290,000 tested, 0.36% active; AID 2006; in the data active = inhibition above about 50%, passing the limit was not always enough; inconclusive = no clear call, values can overlap the other calls
MLLE-PAM2 inh – blocks PAM2 peptide binding to the PABP1 MLLE domain | GST-MLLE / FITC-PAM2 fluorescence polarization | inhibition, % at 20 µM | 360,000 tested, 0.36% active; in the data active = inhibition above about 35%, passing the limit was not always enough;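 also: plate controls were DMSO wells with GST-MLLE for no effect and wells lacking GST-MLLE protein for full effect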
Efflux pump inh – inhibitors of Candida antifungal efflux pumps expressed in yeast. S. cerevisiae Candida pump triplex, Nile Red efflux. inhibition, % at 10 µM. 330,000 tested, 0.44% active. AID 485275;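 active = plate passing quality check with inhibition over a set limit, or well fluorescence over plate mean plus 4 SD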;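 also: Nile Red retained in pooled yeast measured as flow cytometry median fluorescence; 0% = buffer negative control and 100% = Enniatin B positive control; higher means more Nile Red kept so more efflux inhibition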
ALR inh – inhibitors of human sulfhydryl oxidase ALR; P55789; purified ALR, DTT oxidation, H2O2 HRP-luminol luminescence; inhibition, % (no concentration beside the values); 290,000 tested, 3.8% active; AID 485317;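 active = mean replicate inhibition above about 79%, with every replicate also reaching it, limit read from the data; inconclusive = only one of the two criteria met; inactive = mean below limit and not every replicate reaching it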
Target sequence (P55789 whole entry, looked up): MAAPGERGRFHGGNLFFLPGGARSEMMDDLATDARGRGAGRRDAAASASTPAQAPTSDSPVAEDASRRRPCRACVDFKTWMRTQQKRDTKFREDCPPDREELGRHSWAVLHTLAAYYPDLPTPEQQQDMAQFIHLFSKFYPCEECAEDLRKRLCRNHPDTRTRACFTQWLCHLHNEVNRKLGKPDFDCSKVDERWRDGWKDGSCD
PABP polyA inh – PABP-poly(A) binding inhibition | P11940 | PABP-poly(A) RNA binding, fluorescence polarization | inhibition, % at 35 µM | 290,000 tested, 1% active | AID 2014;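 also: calls also rest on retests at 20 µM and on dose response follow-up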
eIF4H FP inh – inhibitors of RNA binding by human eIF4H; Q15056; eIF4H fluorescence polarization binding assay; inhibition, % at 35 µM; 290,000 tested, 0.94% active; AID 2012;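 also: calls also rest on retests at 20 µM and on dose response follow-up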
* marks the source's active call; other numbers are inactive results; i = inactive; ? = inconclusive; / = no result shown. Unless noted, no rule for the calls is given here.

SMILES	UBC9 SUMO inh	MLLE-PAM2 inh	Efflux pump inh	ALR inh	PABP polyA inh	eIF4H FP inh
C[C@H](CO)N1C[C@H](C)[C@@H](CN(C)Cc2ccc(-c3ccccc3)cc2)OCc2cnnn2CCCC1=O	/	9	/	/	/	/
CCOC(=O)c1nc(NNC(=O)c2ccc([N+](=O)[O-])cc2)sc1C	0	-113	0	99*	-4	-2
Nc1ccc(NC(=O)c2ccco2)c(Cl)c1	9	-15	0	99*	-7	-3
O=C(CSc1nc(=O)n(CCCN2CCOCC2)c2c1CCCC2)Nc1cccc(Cl)c1	/	11	0	99*	/	/
CC1=CC(C)C(COC(=O)CN2CCCCC2)C(C)C1 (configuration not stated)	14	17	0	-13	-7	-10
CN(CC(=O)Nc1ccc(N2CCOCC2)cc1)C(=O)CCNC(=O)c1ccc(Br)cc1	/	-20	0	96*	/	/
CCn1c(N)c(C(N)=O)sc1=S	14	33	0	98*	?	?
COC(=O)c1ccc(OC(=O)CN2C(=O)c3ccccc3C2=O)cc1	-9	11	0	/	-8	-1
NC(=O)C1CCN(C(=O)CSc2nc(O)cc(=O)[nH]2)CC1	-3	11	0	3	0	-1
COc1ccc(-c2csc(C(O)c3ccc(F)c(OC)c3)n2)cc1 (configuration not stated)	/	3	/	/	/	/
COC(=O)CCCC1=CC2=CC(=O)C(C)(OC(=O)c3cccs3)C(=O)C2=CN1Cc1ccccc1 (configuration not stated)	30	7	0	-26	25	41
COc1ccc(OC)c(NC(=O)CN(c2ccc(C(C)C)cc2)S(=O)(=O)c2c(C)noc2C)c1	-3	6	0	95*	-2	-3
CCOc1cc(/C=N/NC(=O)c2c(-c3ccccc3)noc2C)ccc1O	18	1	0	96*	-11	-5
CCOc1cccc(CN2CCCC(C(=O)Nc3ccc(-c4ccn[nH]4)cc3)C2)c1O (configuration not stated)	8	13	-1	80*	-3	4
C=CCN1C(=O)/C(=C2/Sc3ccccc3N2CCCS(=O)(=O)O)SC1=S	1	41*	0	9	36	12
Cc1nc2c(OCc3ccc(C(F)(F)F)cc3)cccn2c1N(C)Cc1cccs1	/	-8	/	/	/	/
Cc1ccc(NC(=O)COc2cccc(Oc3ccccc3)c2)cc1S(=O)(=O)N1CCOCC1	/	-2	0	-5	/	/
CCn1c(Cc2ccccc2)nnc1SCC(=O)Nc1nc2ccccc2s1	-10	-10	0	-7	1	-8
O=c1ccc(-c2ccc(S(=O)(=O)N3CCN(c4ccccc4)CC3)o2)n[nH]1	10	-18	0	3	-4	-1
COc1ccccc1N=c1scc(-c2ccc3c(c2)NC(=O)CO3)n1CC1CCCO1 (configuration not stated)	15	-7	0	99*	-4	4
CCOC(=O)C1CCCN(Cc2c(F)cccc2Cl)C1 (configuration not stated)	0	-1	0	99*	18	-7
CC(=O)N1CCN(c2ccc(NCc3ccccc3)cc2)CC1	-6	14	0	99*	4	2
NC(=O)C1CCN(C(=O)CN2CCCc3ccccc32)CC1	15	33	0	-76	66*	78*
O=C1CSC(c2ccccc2[N+](=O)[O-])N1c1cccc(F)c1 (configuration not stated)	11	31	0	99*	-3	-5
O=C(Nc1nnc(-c2cccnc2)o1)c1cccc([N+](=O)[O-])c1	-3	/	0	90*	4	5
SMILES	UBC9 SUMO inh	MLLE-PAM2 inh	Efflux pump inh	ALR inh	PABP polyA inh	eIF4H FP inh
COC(=O)c1ccccc1-c1c2ccc(=N)cc-2oc2cc(N)ccc12	/	i	116*	/	/	/
Cc1noc(C)c1S(=O)(=O)N1CCC(C(=O)N2CCC(C)CC2)CC1	2	-7	0	-2	-6	-2
COc1cc(/C=C(\C#N)c2nc3ccccc3[nH]2)c([N+](=O)[O-])cc1OCc1ccccc1	12	-20	0	1	6	-2
COc1ccc(C(=O)CSc2cc(C)nc3nc(C)nn23)cc1OC	12	30	0	98*	-3	-6
C[C@H]1CN=C(N(C)C)N1CC1CCC(C(C)(C)C)CC1 (some centres not stated)	/	-5	0	-2	/	/
O=S(=O)(c1ccc(NC(=S)Nc2ccc3c(c2)OCO3)cc1)N1CCOCC1	13	22	0	-56	2.8*	94*
COc1ccc(CNC(=O)O[C@H]2C[C@@H]3C(=O)N(c4ccccc4)C(=O)[C@@H]3[C@@H]3CN(S(=O)(=O)c4ccc(C)cc4)C[C@]23O)cc1OC	/	-10	/	/	/	/
O=C(CS(=O)(=O)Cc1ccccc1)c1ccccc1	/	8	/	/	/	/
CSC1=NCCN1C(=O)Cc1ccc(F)cc1	-7	0	0	-3	-1	-10
COc1ccc(-c2nc3cc(C)ccn3c2NCC2CCCO2)cc1OC (configuration not stated)	/	4	0	74	/	/
Clc1ccccc1CSc1nnc(-c2ccccn2)n1Cc1ccco1	7	-50	0	92*	9	-10
COc1ccccc1OCC(=O)Nc1ccc(S(=O)(=O)Nc2cc(C)on2)cc1	-5	8	0	89*	40	-9
CCOC(=O)c1c(/N=C/c2cccc([N+](=O)[O-])c2O)sc(C)c1C	17	51*	0	86*	-11	21
COc1ccc(CC(=O)N2CCN=C2SCc2ccc([N+](=O)[O-])cc2)cc1	-12	-4	0	99*	-1	-10
CN(C)CCCNCCCCNC(=O)/C=N/O	-16	3	0	-7	61*	16
C[C@@H]1CN([C@H](C)CO)C(=O)c2cc(Br)cnc2O[C@@H]1CN(C)C(=O)CC1CC1	/	-8	/	/	/	/
N#Cc1cn(Cc2ccco2)c(=O)[nH]c1=O	/	9	/	/	/	/
CCOc1cc2c(C#N)c(N(CC)CC)nc(N)c2c(N)n1	/	-55	0	67	/	/
COc1cc(C=NNC(=O)c2ccccc2NS(=O)(=O)c2cccs2)cc(OC)c1O	/	8	0	99*	/	/
COc1ccc(COC(=O)c2ccc(S(=O)(=O)N3CCCCC3)cc2)cc1OC	/	-32	0	-3	/	/
Cc1cc(C(=O)Nc2ccccc2)c2ccccc2n1	-7	-8	0	-4	2	-1
CCN(CC)c1c(C)nc2ccc(C(=O)NCc3ccc4c(c3)OCO4)cn12	/	14	/	/	/	/
O=[N+]([O-])c1cccc(C(=S)N2CCN(c3ccc(F)cc3)CC2)c1	18	76*	0	-7	6	3
